Laboratory results: PubChem BioAssay (NCI)
This is part of a sample that, as a whole, favours compounds with a hit. Of some 79,000 tested, about 15% had one in any assay. Active and inactive are the calls of the source. Cut-off read from the data, not from the text of the source: active = growth inhibition above about 70%; inactive = the rest.

Legend:
[1] = NCI Yeast Anticancer Drug Screen. Data for the rad50 strain (AID 155);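 note: 0% = growth of vehicle-only cultures of the same strain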; details: S. cerevisiae rad50 strain growth inhibition, hits give high values
Summary of the method: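 Yeast carrying a defined DNA repair defect were exposed to test compounds, and growth was compared with vehicle-treated controls to give percent inhibition.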

[2] = NCI Yeast Anticancer Drug Screen. Data for the mec2-1 strain (AID 157); details: S. cerevisiae mec2-1 strain, hits give high values
Summary of the method: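 Compounds were applied to mec2-1 yeast cells. Their growth was then compared with that of vehicle-treated cultures to give growth inhibition.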

[3] = NCI Yeast Anticancer Drug Screen. Data for the sgs1 mgt1 strain (AID 161);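 note: 0% = growth of cultures given vehicle only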; details: S. cerevisiae sgs1 mgt1 strain, hits give high values
Summary of the method: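 Compounds are added to genetically altered yeast, and growth is compared with cultures given vehicle alone to give percent inhibition.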

[4] = NCI Yeast Anticancer Drug Screen. Data for the cln2 rad14 strain (AID 165);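 note: 0% = growth equal to vehicle treated cultures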; details: S. cerevisiae cln2 rad14 strain, hits give high values
Summary of the method: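 Strain: cln2 rad14 yeast, altered in cell cycle control and DNA damage repair. Read-out: growth inhibition vs vehicle.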

[5] = NCI Yeast Anticancer Drug Screen. Data for the bub3 strain (AID 167); details: S. cerevisiae bub3 mutant strain, hits give high values
Summary of the method: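 Compounds were applied to a genetically altered yeast strain carrying a cell-cycle control defect. Growth inhibition was scored against vehicle-treated controls.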

[6] = NCI Yeast Anticancer Drug Screen. Data for the mlh1 rad18 strain (AID 175); details: S. cerevisiae mlh1 rad18 strain growth inhibition, hits give high values
Summary of the method: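 A repair-deficient yeast strain is exposed to test compound, and growth is scored relative to vehicle-treated controls.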

[7] = at 5.0 µM (retest, dose inferred, filed as 0.5)
[8] = at 50.0 µM (retest, dose inferred, filed as 5.0)

Measured: growth inhibition

COc1ccc(C=Nc2ccccc2O)cc1
inactive: [1]; [7] 26% | [1]; [8] 44% | [1]; at 50.0 µM 59.1% | [2]; [7] 15% | [2]; [8] 22% | [2]; at 50.0 µM 32.2% | [3]; [7] 11% | [3]; [8] 15% | [3]; at 50.0 µM 39.5% | [4]; [7] -2% | [4]; [8] 13% | [4]; at 50.0 µM -15.9% | [6]; [7] 38% | [6]; [8] 54% | [6]; at 50.0 µM 67.4%
active: [5]; [7] 81% | [5]; [8] 74% | [5]; at 50.0 µM 76.6%

CC(=O)c1sc2c(c1O)c(=O)n(-c1ccccc1)c(=S)n2-c1ccccc1
inactive: [1]; [7] -4% | [1]; at 50.0 µM 68.3% | [2]; [7] 19% | [2]; at 50.0 µM 67.4% | [3]; [7] 10% | [4]; [7] 16% | [5]; [7] 25% | [5]; at 50.0 µM 58.4% | [6]; [7] -11% | [6]; at 50.0 µM 29.9%
active: [1]; [8] 75% | [2]; [8] 83% | [3]; [8] 88% | [3]; at 50.0 µM 75.5% | [4]; [8] 95% | [4]; at 50.0 µM 80% | [5]; [8] 94% | [6]; [8] 87%

CCCCCCCCCCC[N+]1(Cc2ccccc2)CC2CCN(Cc3ccccc3)CC2C1 (configuration not stated)
inactive: [3]; [7] 54%
active: [1]; [7] 97% | [1]; [8] 100% | [1]; at 50.0 µM 99.5% | [2]; [7] 73% | [2]; [8] 100% | [2]; at 50.0 µM 99.3% | [3]; [8] 99% | [3]; at 50.0 µM 99.6% | [4]; [7] 95% | [4]; [8] 99% | [4]; at 50.0 µM 99.4% | [5]; [7] 99% | [5]; [8] 99% | [5]; at 50.0 µM 99.5% | [6]; [7] 97% | [6]; [8] 99% | [6]; at 50.0 µM 99.5%

CCCCN(CCCC)c1ccc2c(c1)C(O)c1ccccc1-2 (configuration not stated)
active: [1]; [8] 81% | [1]; at 50.0 µM 76.5% | [2]; [8] 74% | [3]; [8] 78% | [3]; at 50.0 µM 88.1% | [4]; [8] 85% | [4]; at 50.0 µM 74.8% | [5]; [8] 77% | [5]; at 50.0 µM 82% | [6]; [8] 72% | [6]; at 50.0 µM 85.2%
inactive: [1]; [7] 6% | [2]; [7] 2% | [2]; at 50.0 µM 59.2% | [3]; [7] 4% | [4]; [7] 5% | [5]; [7] 0% | [6]; [7] 15%

Cc1ccc2c(c1)[n+]([O-])c(N)n[n+]2[O-]
active: [1]; at 50.0 µM 75.7%
inactive: [1]; [7] 21% | [1]; [8] 61% | [2]; [7] 1% | [2]; [8] 35% | [2]; at 50.0 µM 48.4% | [3]; [7] 17% | [3]; [8] 43% | [3]; at 50.0 µM 57.1% | [4]; [7] 11% | [4]; [8] 47% | [4]; at 50.0 µM 40.2% | [5]; [7] -7% | [5]; [8] 36% | [5]; at 50.0 µM 43.1% | [6]; [7] 20% | [6]; [8] 64% | [6]; at 50.0 µM 50.6%

O=C(NO)Nc1nc(Cl)c(Cl)nc1Cl
inactive: [1]; [7] 16% | [2]; [7] 18% | [3]; [7] 30% | [4]; [7] 2% | [5]; [7] 6% | [6]; [7] 20%
active: [1]; [8] 97% | [1]; at 50.0 µM 90% | [2]; [8] 99% | [2]; at 50.0 µM 92.7% | [3]; [8] 99% | [3]; at 50.0 µM 90.2% | [4]; [8] 99% | [4]; at 50.0 µM 83.5% | [5]; [8] 98% | [5]; at 50.0 µM 90.3% | [6]; [8] 99% | [6]; at 50.0 µM 90.3%

COc1cc2c(cc1OC)C(N(C)C)C(c1ccccc1)=C2Cl (configuration not stated)
inactive: [1]; [7] 0% | [2]; [7] -28% | [3]; [7] 1% | [4]; [7] 14% | [5]; [7] 25% | [6]; [7] 7%
active: [1]; [8] 96% | [1]; at 50.0 µM 91.2% | [2]; [8] 99% | [2]; at 50.0 µM 93.5% | [3]; [8] 96% | [3]; at 50.0 µM 92.2% | [4]; [8] 98% | [4]; at 50.0 µM 91.5% | [5]; [8] 98% | [5]; at 50.0 µM 90.8% | [6]; [8] 99% | [6]; at 50.0 µM 90.4%

N#CC(CCCCl)(c1ccccc1)c1ccccc1
inactive: [1]; [7] 2% | [1]; [8] 33% | [2]; [7] 3% | [2]; [8] 32% | [3]; [7] 4% | [3]; [8] 51% | [4]; [7] 0% | [4]; [8] -3% | [4]; at 50.0 µM 41.8% | [5]; [7] -1% | [5]; [8] 22% | [5]; at 50.0 µM 67% | [6]; [7] 15% | [6]; [8] 69%
active: [1]; at 50.0 µM 86.8% | [2]; at 50.0 µM 84% | [3]; at 50.0 µM 88.5% | [6]; at 50.0 µM 92.2%

C1C[OH+]CC[OH+]CCNCC[OH+]CC[OH+]CCN1.[Cl-].[Pt+4]
active: [1]; at 50.0 µM 86.8% | [2]; at 50.0 µM 87.4% | [3]; at 50.0 µM 84.8% | [4]; at 50.0 µM 87.1% | [5]; at 50.0 µM 86.2% | [6]; at 50.0 µM 84.2%
inactive: [1]; [7] 34% | [1]; [8] 34% | [2]; [7] 34% | [2]; [8] 34% | [3]; [7] 29% | [3]; [8] 29% | [4]; [7] 29% | [4]; [8] 29% | [5]; [7] 10% | [5]; [8] 10% | [6]; [7] 43% | [6]; [8] 43%
